Results on three molecules are retold here after PubChem BioAssay AID624264 (National Center for Advancing Translational Sciences (NCATS), 2012).

The other results are listed elsewhere or left out. Results filed as inconclusive are left out. Calls of active or inactive are those of the source. Calls follow the shape of the dose curve; as a rule, active = well fitted curve in the direction sought with a large enough effect; inconclusive = small, poorly fitted or top-dose-only effect, or another doubt; inactive = no such curve, though single readings can be large or run the other way.

The nature of this test: qHTS for Inhibitors of Glutaminase (GLS): Hit Confirmation using Cytotoxicity. The conditions noted are these: HEK-293 viability, CellTiter-Glo luminescence, 24 h; series mostly up to 46.1 µM. An excerpt:
Glutaminase (GLS) catalyzes the hydrolysis of glutamine into glutamate and ammonia. It plays a critical role in glutaminolysis, which is an important energy source for proliferating cells. It was shown that c-Myc, an oncogenic transcription factor known to regulate microRNAs and to stimulate cell proliferation, increases glutamine metabolism by stimulating the expression of GLS via direct suppression of miR23a and miR23b. […] GLS is also thought to play a pathogenic role on HAD using a human HIV-1 infected macrophage system. […] GLS inhibition limits glutamate release and provides neuroprotection against HIV-1 infected macrophages. […] The overall goal of this project is to identify small molecule inhibitors of GLS through quantitative high throughput screening (qHTS) of the MLSMR. A validated potent and selective inhibitor can be used as a tool molecule to further study the pharmacology of its target as well as explore its potential therapeutic application in cancer and inflammatory neurological disorders, such as HIV1-associated dementia (HAD) and multiple sclerosis. This is a hit confirmation assay using a cytotoxic read-out to exclude cytotoxic compounds. Toxic compounds will be labeled as active and excluded in future experiment. NIH Chemical Genomics Center [NCGC] NIH Molecular Libraries Probe Centers Network [MLPCN] MLPCN Grant: DA032470 Assay Submitter (PI): Barbara S. Slusher, Johns Hopkins University
HEK-293 cells are grown in a flask up to 80% confluence. Cells will be trypsinized, washed, and resuspended in MEM Eagle + 10% FBS + 1% pen-strep media at the concentration of 120 cells/microl. Five microl/well of cell solution will be dispensed into a 1536-well assay plates (Greiner, solid white medium-binding plates) with Auror Discovery BioRAPTR Flying Reagent Dispenser (FRD; Beckton-Dickenson). Cells will be pre-incubated at 37 °C, 5% CO2 for 4hrs. Compound and control solutions (23nl) will then be transferred to the assay plate using the Kalypsys 1536 pin-tool. […] Luminescence signal will be read with PerkinElmer ViewLux plate reader after 30 min room temperature incubation.
With `COc1cc(OC)c(S(=O)(=O)Nc2ccccc2C(=O)O)cc1S(=O)(=O)Nc1ccccc1C(=O)O`, the molecule was called inactive.

For `CCN1C(=O)c2cccc3c(S(=O)(=O)Nc4ccccc4O)ccc1c23`, the outcome was inactive.

Consider `O=C(O)c1cccc(S(=O)(=O)Nc2ccc(O)cc2Sc2nc3ccccc3s2)c1`, for which the molecule was called inactive.
